PBM binding z-score data for 40 sequences are collected here from the supplement of paper PMC6555819.

The test system of this test is PPARg:RXRa 90nM:30nM, anti-RXR (NR concentration 90 nM, RXRa partner concentration 30 nM). Nature of the test: PBM binding z-score (relative to random genomic background probes); higher = stronger binding; sequences stand for … in GC…GCGATTGACAGCGTAGAATGAAGG
In short, it runs like this:
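Binding z-scores take random background probes as their reference. They come from custom Agilent 4×180K protein-binding microarrays incubated 1 h with ligand-free nuclear receptor dimers, with antibodies against each partner (one per run) detecting binding. Scanned fluorescence was regression-normalized.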
CAAACTAGGTCACCGGAAGGTCCAAGTCCGCATG registered a PBM binding z-score of 7.02.
In the case of TCTTGTAGATCATTAGAGGTTAAGAAAGTGCGCT it was 2.33; in that of TCTTGTAGATCAACAGGAGGCTAAGAAAGATCGA, 1.35; in that of TTAACAAGGTGAGCTGAGGTCGTTGATCCAACTC, 0.24.
For ACAGACAGGTGAGTGAAGCTAACTCAGCTGGACG the value was -0.258.
In the case of GCTGCTAGGTCAGGTTGGTCAGCTTACGGGTACG it was 0.294.
Consider ACTAGCAGGCCAAGTTTGGGTCACACAAACAAAG, for which the PBM binding z-score is 0.0156.
In the case of TCTTGTAGATCAATAGCGGTTAAGAAAGTGCGCT it was 2.17; in that of ATCTCGAGGTAAGACTCAGTTCAGTGAAGAACGC, -0.236.
For AGAATGAGGTTAATATCAGGGAAACAGAATACAT, the PBM binding z-score came to 1.48.
Regarding GCTAGCAGGCCATTTGGGTCATTCAATGACGGGC, the PBM binding z-score was -0.17.
In the case of GATACAGGGCCAAGGCCAGAGTACGCGTATTGAT it was -0.247; in that of CGAAATAGGTCAAGGACAGTGAATCTCCGCACGC, 6.39; in that of ATCTCTAGGTAAACAAGTTCAGTGAATGCCGAAC, 0.709.
As for AGATGTAGGTTATCGGGTCATTCAGTTTGCGCAT, the PBM binding z-score was found to be 5.27.
In the case of TCGTGTAGGTTAGTCGGGGCATTCAGCCAACATA it was 1.62; in that of TCTCAAAGTTCAAAGGTAACGTAAGTATCCACAC, 5.6.
In the case of TCATATAGGTAAACAGATGAAAGTCCGTAAGTTA it was 3.18; in that of CCTGCTAGGTCAGTGGTCAGCTAAAGCAGCTCGC, 1.59; in that of TAAACAGGGTCAAAGGCCAGAGTACGAATGTCGA, 8.47.
For AGGACGAGGGCACGCTGAGTTGATAGCAGAGTAG the value was 0.384; for GATACAGGGTCAGCTGGAGGCCAGAGTATGGAAA, 2.49.
With CGTCCGAGGTCAGCAGGTCAGTGAAAGCGACGTG, the PBM binding z-score amounted to 4.16.
In the case of ATACCAAGGCGATCGTGAGGTCGTTGATACTAAC it was -0.191; in that of TAGAGTAGGTTAGGGGCATTCAGAATGGCGTCGA, 2.6.
In the case of CCTTACGGGTCAACGTTATAGCACGGGTGGTACG it was 3.43.
For ATACCAAGGTGATCGTAAGGTCGTTGATACTAAC the value was 0.398; for ATACCAAGGTGATCGTGAGGTCGTGGATACTAAC, 0.493; for GCTCGGTGGACAAGGTCAGAGCTTTGTCCGTAGA, 0.499.
For CCTAGCTGGTCAGGAGGTCACACACCGGATATGA, the PBM binding z-score was 2.74.
For AGAATGAGGTTATTAAGTTCAGGGAATTGCGGTC the value was 1.08; for TCTTGTAGATCAAAGGTTAACAAAGCCGAAGCCT, 9.81; for CGTGCAAGGTCAGCAGGTCAGTGAAAGCGACGTG, 3.51.
For GCGACTGGGGCATCAGCAGGTTACCAGAACTTAA the value was 0.126; for AGTCAAAGTTCATCTATGTAACGTAAGATATGCT, 5.29; for AGTCATAGTTCAGGACGAGGTAACGTAAAGCACG, 0.867.
In the case of AGTCAAAGTGCACTAGGTAACGTAAGATTCAGCT it was 1.89.
Consider TCGAGAAGGTTACCAATGGGGCATTCAGCTTTCT, for which the PBM binding z-score is 1.69.
In the case of TCTAGTTGGTCAAAGGTCACACAGTCGAAATGCG it was 11.1; in that of CGAACTAGGTAATCCAGGACAGTGAATACATTGA, 0.507.
